Consider 40 molecules from PubChem BioAssay (Tox21).

Results filed as inconclusive are left out. Unmarked numbers belong to inactive results. Calls follow the shape of the dose curve; as a rule, active = well fitted cell-killing curve with a large enough effect in the repeat runs; inconclusive = weak or mixed curves, or effect the other way; inactive = flat fitted curve, though single readings scatter.
% is scaled to controls: 0 for no effect and ±100 for the full control effect.

The nature of the experiment: qHTS assay to identify small molecule antagonists of the constitutive androstane receptor (CAR) signaling pathway - cell viability counter screen (AID 1224837). Also: nearly all actives have a fitted effect of over 45% in size. The following applies: HepG2-CYP2B6-hCAR viability, CellTiter-Fluor, 23 h, co-treated with 50 nM CITCO; series mostly up to 92.4 µM; activity change, negative = cytotoxicity: at the top concentration. From the text:
National Center for Advancing Translational Sciences [NCATS]
NIH Chemical Genomics Center [NCGC]
U.S. Environmental Protection Agency [EPA]
National Institutes of Environmental Health Sciences [NIEHS]
National Toxicology Program [NTP]
U.S. Food and Drug Administration [FDA]
The constitutive androstane receptor (CAR) is a nuclear receptor which regulates multiple drug metabolizing enzymes (DMEs) and transporters. Activating CAR will generally increase the transcription and subsequent translation of CYP2B6 and CYP3A4. These two DMEs represent about 50% of the drug metabolizing potential in the body. When CAR is deactivated, the metabolizing potential in the body will decrease, subsequently increasing the toxicity in the body or lowering the therapeutic potential of a pro-drug. Recently, there have also been studies performed indicating CARs role in energy metabolism and cancer therapy. Therefore, inhibiting CARs activity could have a potential effect on diabetes and cancer. Identifying environmental toxins and compounds which modulate CAR, through the use of the Tox21 10K compound collection, will be an important step in determining the toxicity and potential therapeutic effects these factors will have on the human body. To differentiate true CAR antagonists from cytotoxic substances, the assay is multiplexed with a cell viability assay.
Tox21 Assay Protocol Summary:
A double-stable (hCAR and CYP2B6-2.2kb) transfected cell line, derived from human hepatoma (HepG2) cells, was utilized for the duration of the quantitative high-throughput screens. The HepG2-CYP2B6-hCAR cells were dispensed at 2500 cells/4 uL/well in 1536-well white solid bottom plates using a Multidrop Combi. After the assay plates were incubated at 37 C/5% CO2 for 4 hrs, 23 nL of compounds at 15 concentrations (from 5-48 columns) or positive control (from 1 to 4 columns) were transferred to the assay plates using a Pintool station. One uL of CITCO (final concentration = 50 nM) was added, using a Flying Reagent Dispenser, inside each well. After a 23 hr incubation period at 37 C/5% CO2, 1 uL of CellTiter-Fluor reagent was added into each well of the assay plates using a Flying Reagent Dispenser. The fluorescence intensity in the plates was then measured using a ViewLux plate reader.
`COc1ncc(F)c2nc(S(=O)(=O)Nc3c(F)cccc3F)nn12`: the “activity change, negative = cytotoxicity” value is 3.35% [at 42.5 µM].

`CNC(=O)N(C)c1nc2ccccc2s1`: the “activity change, negative = cytotoxicity” value is 7.37%.

Consider `Nc1ccccc1Cl`, for which the “activity change, negative = cytotoxicity” value is 2.41%.

In the case of `O=C1c2ccccc2C(=O)c2ccccc21`, the activity change, negative = cytotoxicity is 4.8% [at 19 µM].

`C[N+](C)=CCl`: the “activity change, negative = cytotoxicity” value was 10.2%.

For the molecule `CC1(C)COP(Oc2ccccc2)OC1`, the “activity change, negative = cytotoxicity” value was 1.55%.

Turning to `C=C(C)CN(CC)c1c([N+](=O)[O-])cc(C(F)(F)F)cc1[N+](=O)[O-]`, the “activity change, negative = cytotoxicity” value is 4.8%.

`CC(CC(C#N)(c1ccccc1)c1ccccc1)N(C)C` (stereo not given): the “activity change, negative = cytotoxicity” value is -22.3%.

As to `CSc1nc(N=[N+]=[N-])nc(NC(C)C)n1`, the “activity change, negative = cytotoxicity” value is -0.386%.

Turning to `CCOP(=S)(OCC)SCSP(=S)(OCC)OCC`, the “activity change, negative = cytotoxicity” value is 6.39%.

Turning to `O=C(NCO)NCO`, the “activity change, negative = cytotoxicity” value was 0.848%.

`CCN(CC)CCOC(=O)C(C)(c1ccccc1)c1ccccc1`: the “activity change, negative = cytotoxicity” value was -18.2% [at 42.5 µM].

`N#Cc1c(Cl)cccc1Cl`: the “activity change, negative = cytotoxicity” value was 5.01%.

Consider `CC(=O)CCc1ccc2c(c1)OCO2`, for which the “activity change, negative = cytotoxicity” value was 0.273%.

Regarding `OC(Cn1cncn1)(c1ccc(F)cc1)c1ccccc1F` (stereo not given), the “activity change, negative = cytotoxicity” value is -3.87%.

For the molecule `Cc1nc(N)nc(N)n1`, the “activity change, negative = cytotoxicity” value was -9.48%.

Take `CCCCCCBr`: the “activity change, negative = cytotoxicity” value is -13.3%.

Turning to `N#Cc1ccncc1`, the “activity change, negative = cytotoxicity” value was -4.39%.

For `NC(=S)C(N)=S`, the “activity change, negative = cytotoxicity” value is 12.9%.

Turning to `COP(=S)(OC)Oc1ccc(S(N)(=O)=O)cc1`, the “activity change, negative = cytotoxicity” value is 9.3% [at 42.5 µM].

In the case of `N#CCCC#N`, the “activity change, negative = cytotoxicity” value was 5.84%.

Consider `CNC(=O)Oc1c(C(C)(C)C)cc(C)cc1C(C)(C)C`, for which the “activity change, negative = cytotoxicity” value was 0.882%.

Regarding `CCC(=O)c1ccccc1`, the “activity change, negative = cytotoxicity” value is 2.27%.

Turning to `Cc1cc(C)c(C(=O)P(=O)(C(=O)c2c(C)cc(C)cc2C)c2ccccc2)c(C)c1`, the “activity change, negative = cytotoxicity” value is 7.02%.

As to `CN1CCC(O)(c2ccc(F)cc2)C(C(=O)c2ccc(F)cc2)C1` (stereo not given), the “activity change, negative = cytotoxicity” value is -16.8% [at 42.5 µM].

For the molecule `CNC(=O)Oc1cccc(C(C)C)c1`, the “activity change, negative = cytotoxicity” value is -2.31%.

Turning to `COP(N)(=S)Oc1ccccc1C(=O)OC(C)C` (stereo not given), the “activity change, negative = cytotoxicity” value was 8.59%.

In the case of `COCC(=O)N(c1c(C)cccc1C)N1CCOC1=O`, the “activity change, negative = cytotoxicity” value was -0.0087%.

Regarding `CC(C)(C)C(=O)C(Oc1ccc(Cl)cc1)n1cncn1` (stereo not given), the “activity change, negative = cytotoxicity” value is 2.78%.

Take `NC(=O)c1cc([N+](=O)[O-])cc([N+](=O)[O-])c1`: the “activity change, negative = cytotoxicity” value was -6.26% [at 42.5 µM].

Consider `CCCCP(CCCC)CCCC`, for which the “activity change, negative = cytotoxicity” value is -0.77%.

Turning to `O=C1OC(=O)C2C1C1(Cl)C(Cl)=C(Cl)C2(Cl)C1(Cl)Cl` (stereo not given), the “activity change, negative = cytotoxicity” value is -9.35%.

Consider `O=NN1CCN(N=O)CC1`, for which the “activity change, negative = cytotoxicity” value was 5.77%.

Regarding `CCCCC(=O)Cl`, the “activity change, negative = cytotoxicity” value is 15.3%.

For `CC1(C)CON(Cc2ccccc2Cl)C1=O`, the “activity change, negative = cytotoxicity” value was -3.79%.

`CCOP(=S)(OCC)Oc1nc(Cl)n(C(C)C)n1`: the “activity change, negative = cytotoxicity” value was -0.0943%.

In the case of `CC(=O)C(Cl)Cl`, the “activity change, negative = cytotoxicity” value was 5.56%.

For the molecule `Nc1n[nH]c(N)n1`, the “activity change, negative = cytotoxicity” value was -23.3%.

Take `O=C(Cc1ccccc1)OCc1ccccc1`: the “activity change, negative = cytotoxicity” value was -18.9%.

As to `CCOC(=O)C1(c2ccccc2)CCN(CCc2ccc(N)cc2)CC1`, the “activity change, negative = cytotoxicity” value was -13.3% [at 42.5 µM].
